# Values joined by “and” are separate entries in the source; they are usually repeats but may differ in a detail not shown here. Equal values may be shown once. Where a name gives a salt, the structure may show the parent alone.
# How the values were obtained:
# Experiment in all cases: thermal shift delta Tm vs DMSO control; higher = stronger stabilization (binding)
# Conditions in all cases: 12.5 µM; protein concentration 2 µM
# LOC_OS04G57630-cb004 = tested on: LOC_OS04G57630-cb004
# Method in brief: (§1)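 Compounds dissolved in DMSO were added to purified rice kinase domain constructs, which had been expressed in E. coli, for differential scanning fluorimetry. Each well held 19.5 μl of 2 μM kinase in 100 mM potassium phosphate pH 7.5, 150 mM NaCl, 10% glycerol and 5 × SYPRO Orange. Fluorescence was followed from 25°C to 95°C at a rate of 0.05°C/s. Shifts in Boltzmann-fitted melting temperature are triplicate means relative to DMSO-only protein.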
# LOC_OS05G07850-cb002 = tested on: LOC_OS05G07850-cb002
# Method in brief: as §1
# LOC_OS05G16824-cb004 = tested on: LOC_OS05G16824-cb004
# Method in brief: as §1
# LOC_OS05G28520-cb001 = tested on: LOC_OS05G28520-cb001
# Method in brief: as §1
# LOC_OS05G30820-cb001 = tested on: LOC_OS05G30820-cb001
# Method in brief: as §1
# LOC_OS05G43570-cb004 = tested on: LOC_OS05G43570-cb004
# Method in brief: as §1
# LOC_OS06G16330-cb003 = tested on: LOC_OS06G16330-cb003
# Chain of LOC_OS06G16330-cb003 (as listed by the source): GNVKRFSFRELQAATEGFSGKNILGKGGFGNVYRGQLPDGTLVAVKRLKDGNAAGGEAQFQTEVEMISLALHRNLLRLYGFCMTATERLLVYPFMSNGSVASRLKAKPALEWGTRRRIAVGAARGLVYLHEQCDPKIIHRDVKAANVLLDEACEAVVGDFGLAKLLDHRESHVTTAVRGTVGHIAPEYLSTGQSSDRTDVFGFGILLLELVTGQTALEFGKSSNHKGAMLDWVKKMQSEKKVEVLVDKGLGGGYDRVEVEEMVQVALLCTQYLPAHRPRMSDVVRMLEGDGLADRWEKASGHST
# Method in brief: as §1
# LOC_OS06G22820-cb001 = tested on: T1, LOC_OS06G22820-cb001
# T1 sequence (whole entry): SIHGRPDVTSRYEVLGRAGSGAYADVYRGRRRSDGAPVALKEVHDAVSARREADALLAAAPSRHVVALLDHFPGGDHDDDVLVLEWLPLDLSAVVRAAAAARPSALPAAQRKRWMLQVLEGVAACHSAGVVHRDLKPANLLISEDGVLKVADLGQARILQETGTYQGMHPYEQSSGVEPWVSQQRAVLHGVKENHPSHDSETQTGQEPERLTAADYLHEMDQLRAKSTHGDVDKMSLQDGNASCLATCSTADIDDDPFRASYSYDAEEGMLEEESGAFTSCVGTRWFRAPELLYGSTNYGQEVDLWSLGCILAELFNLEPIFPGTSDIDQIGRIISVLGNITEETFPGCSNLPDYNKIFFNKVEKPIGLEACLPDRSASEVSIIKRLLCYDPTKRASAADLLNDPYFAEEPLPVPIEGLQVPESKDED
# Method in brief: as §1
# LOC_OS07G06570-cb004 = tested on: LOC_OS07G06570-cb004
# Method in brief: as §1
# LOC_OS07G07230-cb001 = tested on: LOC_OS07G07230-cb001
# Method in brief: as §1
Compound,thermal shift delta Tm (LOC_OS04G57630-cb004),thermal shift delta Tm (LOC_OS05G07850-cb002),thermal shift delta Tm (LOC_OS05G16824-cb004),thermal shift delta Tm (LOC_OS05G28520-cb001),thermal shift delta Tm (LOC_OS05G30820-cb001),thermal shift delta Tm (LOC_OS05G43570-cb004),thermal shift delta Tm (LOC_OS06G16330-cb003),thermal shift delta Tm (LOC_OS06G22820-cb001),thermal shift delta Tm (LOC_OS07G06570-cb004),thermal shift delta Tm (LOC_OS07G07230-cb001)
COC(=O)Nc1ccc(-c2nc(N3CCOCC3)c3cnn(C4CCN(C(=O)OC)CC4)c3n2)cc1,0.06 °C,0.49 °C,-0.54 °C,-0.26 °C,0.57 °C,0.65 °C,-0.2 °C,0.4 °C,0.99 °C,-0.41 °C
Nc1[nH]nc2nnc(-c3c(-c4ccccc4)nn4ccccc34)cc12,0.25 °C,2.77 °C,2.12 °C,0.56 °C,0.84 °C,0.89 °C,1.11 °C,0.39 °C,0.46 °C,0.64 °C
CNC(=O)c1cc(Oc2ccc(NC(=O)Nc3ccc(Cl)c(C(F)(F)F)c3)cc2)ccn1 [Sorafenib Tosylate],1.2 °C,9.63 °C,1.35 °C,1.33 °C,0.5 °C,1.5 °C,1.91 °C,2.15 °C,1.66 °C,0.6 °C
CCN1CCN(Cc2ccc(Nc3ncc(F)c(-c4cc(F)c5nc(C)n(C(C)C)c5c4)n3)nc2)CC1,1.35 °C,12.6 °C,3.33 °C,0.73 °C,0.2 °C,0.41 °C,6.17 °C,0.41 °C,1.14 °C,0.37 °C
O=S(=O)(c1cccc2c(I)cccc12)N1CCCNCC1,-0.05 °C,0.78 °C,1.61 °C,0.14 °C,0.08 °C,0.32 °C,0.09 °C,0.37 °C,1.9 °C,0.16 °C
C=C[C@@](C)(/C=C/c1ccc(O)cc1)CCC=C(C)C [Bakuchiol],0.09 °C,0.26 °C,-1.27 °C,0.19 °C,0.04 °C,0.47 °C,-0.03 °C,0.41 °C,0.83 °C,0.15 °C
CCN1CCN(Cc2ccc(-c3cc4c(N[C@H](C)c5ccccc5)ncnc4[nH]3)cc2)CC1,0.95 °C,5.78 °C,3.87 °C,1 °C,0.48 °C,0.5 °C,4.68 °C,0.76 °C,1.03 °C,0.13 °C
Nc1nc(N)c2nc(-c3cccc(O)c3)c(-c3cccc(O)c3)nc2n1,0.04 °C,5.27 °C,-5.41 °C,0.94 °C,0.79 °C,0.92 °C,0.76 °C,0.53 °C,1.54 °C,0.2 °C
Nc1ncnc2n[nH]c(Nc3ccc(F)cc3)c12,-0.19 °C,8.51 °C,1.59 °C,0.61 °C,0.77 °C,0.52 °C,2.45 °C,0.73 °C,1.75 °C,0.82 °C
OCCn1cc(-c2ccc3c(c2)CC/C3=N\O)c(-c2ccncc2)n1,0.24 °C,2.18 °C,0.35 °C,1.1 °C,0.48 °C,0.5 °C,0.46 °C,0.85 °C,0.92 °C,0.21 °C
C[C@H](NC(=O)c1c(N)nn2cccnc12)c1cc2cccc(C#Cc3cnn(C)c3)c2c(=O)n1-c1ccccc1,-0.07 °C,0.09 °C,2.93 °C,0.27 °C,0.07 °C,0.11 °C,-0.63 °C,0.3 °C,1.69 °C,0.62 °C
C[C@H](CN(C)C)Oc1nc(Nc2cc3cccc(Cl)c3cn2)cnc1C#N,-0.04 °C,5.49 °C,3.41 °C,0.32 °C,0.46 °C,0.43 °C,1.98 °C,0.49 °C,0.8 °C,0.34 °C
Cc1[nH]c(/C=C2\C(=O)Nc3ccc(S(=O)(=O)Cc4c(Cl)cccc4Cl)cc32)c(C)c1C(=O)N1CCC[C@@H]1CN1CCCC1,2.32 °C,10.3 °C,0 °C,0.75 °C,0.48 °C,0.55 °C,6.03 °C,0.86 °C,0.77 °C,0.98 °C
Nc1cccc(S(=O)(=O)N2CCCN(S(=O)(=O)c3ccc4c(c3)OCCO4)CC2)c1,-0.1 °C,0.55 °C,-0.03 °C,0.74 °C,0.46 °C,0.1 °C,-0.91 °C,0.44 °C,1.4 °C,0.56 °C
COc1cc2c(N3CCN(C(=O)Nc4ccc(OC(C)C)cc4)CC3)ncnc2cc1OCCCN1CCCCC1 [Tandutinib (MLN518)],2.05 °C,1.44 °C,0.72 °C,0.2 °C,0.16 °C,0.41 °C,-1.38 °C,0.3 °C,1.1 °C,0.38 °C
CN(c1ncccc1CNc1nc(Nc2ccc3c(c2)CC(=O)N3)ncc1C(F)(F)F)S(C)(=O)=O,1.44 °C and 2.05 °C,8.97 °C and 9.58 °C,9.12 °C and 9.67 °C,0.98 °C and 1.52 °C,4.26 °C and 3.92 °C,0.77 °C and 0.58 °C,4.21 °C and 5.5 °C,-0.01 °C and -0.19 °C,0.81 °C and 1.35 °C,0.45 °C and 0.44 °C
CC(C)(C)Cn1c(N)nc2ccc(-c3[nH]c(C(C)(C)C)nc3-c3ccc(F)cc3)nc21,-1.17 °C,1.45 °C,-0.61 °C,0.04 °C,0.34 °C,0.33 °C,0.24 °C,0.34 °C,0.31 °C,0.21 °C
CN1CC[C@H](c2c(O)cc(O)c3c(=O)cc(-c4ccccc4Cl)oc23)[C@H](O)C1 [Flavopiridol HCl],0.77 °C,4.9 °C,0.91 °C,0.55 °C,0.9 °C,0.71 °C,3.57 °C,1.71 °C,0.71 °C,0.03 °C
COCCOc1cnc2ccn([C@H](C)c3nnc4c(F)cc(-c5cnn(C)c5)cn34)c(=O)c2c1,0.33 °C,0.47 °C,-0.61 °C,0.19 °C,0.72 °C,0.35 °C,2.3 °C,0.29 °C,1.07 °C,0.81 °C
CCN(CC)CCNC(=O)c1c(C)[nH]c(/C=C2\C(=O)Nc3ccc(-c4csc(-c5ccccc5)n4)cc32)c1C [Amcasertib (BBI503)],2.36 °C,10.8 °C,12.7 °C,2.76 °C,0.34 °C,0 °C,6.16 °C,0.72 °C,1.73 °C,0.75 °C

# Reference: the supplement of paper PMC9694430
